In the supplement of paper PMC10849652:
Targets with a hit are over-represented here; the source holds about 8,800 in all. About 0.5% of all pairs of compound and target were hits.

What was measured:
Assay in all cases: log2 fold change, soluble protein after heating vs DMSO (PISA); higher = thermal stabilisation; K562 lysate, 10 uM; active = over 0.2 and 3.5 SD of the protein, either way, in both replicates (recomputed)
[1] = compound: C1=CC=C(C=C1)[C@H](COC2=CC3=C(C=C2)NC(=O)N3)NC(=O)C4=CC=CN(C4=O)CC5=CC(=C(C=C5)F)F
Method in brief: (§1)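 A 30 min treatment with 10 μM compound was applied to crude K562 extract at 1 mg/mL protein in PBS pH 7.4 with 1 mM MgCl2. Heating for 3 min spanned 48°C-58°C, after which aliquots were pooled, adjusted to 0.5% NP-40 at 4°C and spun at 21,000xg for 90 min. TMTpro 16plex LC-MS/MS of the supernatant, with channel sums equalised, gave values recorded as log-two fold change in thermal stability against solvent controls, from duplicates.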

[2] = compound: CC1=C(SC2=C1C(=N[C@H](C3=NN=C(N32)C)CC(=O)N)C4=CC=C(C=C4)Cl)C
Method in brief: as §1

[3] = compound: CC1=C2C(=CC=C1)N=C(N(C2=O)C3=CC=CC=C3C)CN4C=NC5=C(N=CN=C54)N
Method in brief: as §1

[4] = compound: Cc1sc2c(c1C)C(c1ccc(Cl)cc1)=N[C@@H](CC(=O)OC(C)(C)C)c1nnc(C)n1-2
Method in brief: as §1

[5] = compound: c1ccc([C@@H]2C[C@H]2NC2CCNCC2)cc1
Method in brief: as §1

Measured: log2 fold change

CKM (UniProt P06732)
Sequence of UniProt P06732 (P06732 whole entry, looked up): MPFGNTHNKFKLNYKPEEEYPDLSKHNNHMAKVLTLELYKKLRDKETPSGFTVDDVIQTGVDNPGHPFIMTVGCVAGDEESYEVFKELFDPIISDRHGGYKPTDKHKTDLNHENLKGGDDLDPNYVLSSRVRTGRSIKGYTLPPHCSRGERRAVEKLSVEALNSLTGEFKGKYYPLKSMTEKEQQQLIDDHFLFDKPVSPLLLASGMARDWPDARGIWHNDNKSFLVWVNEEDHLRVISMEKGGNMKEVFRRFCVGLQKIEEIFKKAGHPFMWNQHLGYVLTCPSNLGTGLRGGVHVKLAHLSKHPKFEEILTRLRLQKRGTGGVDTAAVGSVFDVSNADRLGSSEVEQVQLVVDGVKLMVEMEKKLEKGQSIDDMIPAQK
inactive: [1] 0.008 | [2] -0.027 | [3] -0.109 | [4] -0.169 | [5] 0

COG4 (UniProt Q9H9E3)
inactive: [1] 0.005 | [2] 0.034 | [3] 0.096 | [4] -0.036 | [5] 0.011

DNAH5 (UniProt Q8TE73)
inactive: [1] -0.019 | [2] 0.018 | [3] 0.007 | [4] -0.087 | [5] -0.216

DCP2 (UniProt Q8IU60)
inactive: [1] 0.006 | [2] -0.001 | [3] 0.041 | [4] 0.026 | [5] 0.048

CLASP2 (UniProt O75122)
inactive: [1] 0.16 | [2] -0.248 | [3] -0.105 | [5] 0.002

CNOT6L (UniProt Q96LI5)
inactive: [1] -0.014 | [2] 0.017 | [3] -0.013 | [4] -0.049 | [5] -0.164

DOCK10 (UniProt Q96BY6)
inactive: [1] 0.053 | [2] -0.018 | [3] 0.062 | [4] -0.109 | [5] -0.491

DNAJC3 (UniProt Q13217)
inactive: [1] 0.06 | [2] -0.073 | [3] -0.003 | [4] -0.01 | [5] 0.031

CLCN3 (UniProt P51790)
inactive: [1] 0.094 | [2] 0.014 | [3] 0.061 | [4] 0.063 | [5] 0.017

DDX4 (UniProt Q9NQI0)
inactive: [1] -0.047 | [2] 0.007 | [3] -0.004 | [4] 0.049 | [5] -0.265

COASY isoform 2 (UniProt Q13057)
inactive: [1] -0.049 | [2] -0.002 | [3] 0.03 | [4] 0.07 | [5] 0.01

DMAC2L (UniProt Q99766)
Sequence of UniProt Q99766 (Q99766 whole entry, looked up): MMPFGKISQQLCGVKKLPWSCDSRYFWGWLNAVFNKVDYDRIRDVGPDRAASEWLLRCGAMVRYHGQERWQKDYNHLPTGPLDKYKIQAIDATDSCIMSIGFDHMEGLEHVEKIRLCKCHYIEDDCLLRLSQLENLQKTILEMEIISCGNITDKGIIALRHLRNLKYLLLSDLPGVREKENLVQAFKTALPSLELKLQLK
inactive: [1] -0.031 | [2] -0.048 | [3] 0.057 | [4] -0.005 | [5] -0.061

CRABP2 (UniProt P29373)
inactive: [1] -0.057 | [2] -0.051 | [3] 0.055 | [4] -0.172 | [5] -0.001

DHRS11 (UniProt Q6UWP2)
inactive: [1] -0.004 | [2] 0.012 | [3] 0.018 | [4] 0.013 | [5] 0.014

DDA1 (UniProt Q9BW61)
inactive: [1] 0.073 | [2] 0.024 | [3] -0.016 | [4] -0.003 | [5] 0.029

CYP2S1 isoform 2 (UniProt Q96SQ9)
inactive: [3] 0.033 | [4] -0.123

DCTN1 isoform 4 (UniProt Q14203)
inactive: [3] 0.013 | [4] -0.13 | [5] -0.452

DNAJC24 (UniProt Q6P3W2)
Sequence of UniProt Q6P3W2 (Q6P3W2 whole entry, looked up): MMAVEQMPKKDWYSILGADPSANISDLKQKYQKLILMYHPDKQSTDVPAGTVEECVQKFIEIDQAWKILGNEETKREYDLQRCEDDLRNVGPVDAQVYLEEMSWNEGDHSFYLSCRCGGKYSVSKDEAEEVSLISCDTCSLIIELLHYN
inactive: [3] 0.007 | [4] 0.024 | [5] 0.055

DDAH1 (UniProt O94760)
Sequence of UniProt O94760 (O94760 whole entry, looked up): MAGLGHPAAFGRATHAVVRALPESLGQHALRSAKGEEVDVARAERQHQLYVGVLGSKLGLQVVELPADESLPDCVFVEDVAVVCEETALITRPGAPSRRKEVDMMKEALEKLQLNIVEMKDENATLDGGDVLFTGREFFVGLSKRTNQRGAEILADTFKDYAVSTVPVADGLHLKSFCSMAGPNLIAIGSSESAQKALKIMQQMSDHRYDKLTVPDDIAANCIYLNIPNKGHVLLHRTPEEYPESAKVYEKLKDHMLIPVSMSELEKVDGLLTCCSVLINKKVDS
inactive: [3] 0.005 | [4] 0.15 | [5] -0.072

DLGAP5 isoform 3 (UniProt Q15398)
inactive: [1] -0.167 | [2] 0.031 | [4] -0.036 | [5] 0.021

COL6A3 (UniProt P12111)
Sequence of UniProt P12111 (P12111 whole entry, looked up): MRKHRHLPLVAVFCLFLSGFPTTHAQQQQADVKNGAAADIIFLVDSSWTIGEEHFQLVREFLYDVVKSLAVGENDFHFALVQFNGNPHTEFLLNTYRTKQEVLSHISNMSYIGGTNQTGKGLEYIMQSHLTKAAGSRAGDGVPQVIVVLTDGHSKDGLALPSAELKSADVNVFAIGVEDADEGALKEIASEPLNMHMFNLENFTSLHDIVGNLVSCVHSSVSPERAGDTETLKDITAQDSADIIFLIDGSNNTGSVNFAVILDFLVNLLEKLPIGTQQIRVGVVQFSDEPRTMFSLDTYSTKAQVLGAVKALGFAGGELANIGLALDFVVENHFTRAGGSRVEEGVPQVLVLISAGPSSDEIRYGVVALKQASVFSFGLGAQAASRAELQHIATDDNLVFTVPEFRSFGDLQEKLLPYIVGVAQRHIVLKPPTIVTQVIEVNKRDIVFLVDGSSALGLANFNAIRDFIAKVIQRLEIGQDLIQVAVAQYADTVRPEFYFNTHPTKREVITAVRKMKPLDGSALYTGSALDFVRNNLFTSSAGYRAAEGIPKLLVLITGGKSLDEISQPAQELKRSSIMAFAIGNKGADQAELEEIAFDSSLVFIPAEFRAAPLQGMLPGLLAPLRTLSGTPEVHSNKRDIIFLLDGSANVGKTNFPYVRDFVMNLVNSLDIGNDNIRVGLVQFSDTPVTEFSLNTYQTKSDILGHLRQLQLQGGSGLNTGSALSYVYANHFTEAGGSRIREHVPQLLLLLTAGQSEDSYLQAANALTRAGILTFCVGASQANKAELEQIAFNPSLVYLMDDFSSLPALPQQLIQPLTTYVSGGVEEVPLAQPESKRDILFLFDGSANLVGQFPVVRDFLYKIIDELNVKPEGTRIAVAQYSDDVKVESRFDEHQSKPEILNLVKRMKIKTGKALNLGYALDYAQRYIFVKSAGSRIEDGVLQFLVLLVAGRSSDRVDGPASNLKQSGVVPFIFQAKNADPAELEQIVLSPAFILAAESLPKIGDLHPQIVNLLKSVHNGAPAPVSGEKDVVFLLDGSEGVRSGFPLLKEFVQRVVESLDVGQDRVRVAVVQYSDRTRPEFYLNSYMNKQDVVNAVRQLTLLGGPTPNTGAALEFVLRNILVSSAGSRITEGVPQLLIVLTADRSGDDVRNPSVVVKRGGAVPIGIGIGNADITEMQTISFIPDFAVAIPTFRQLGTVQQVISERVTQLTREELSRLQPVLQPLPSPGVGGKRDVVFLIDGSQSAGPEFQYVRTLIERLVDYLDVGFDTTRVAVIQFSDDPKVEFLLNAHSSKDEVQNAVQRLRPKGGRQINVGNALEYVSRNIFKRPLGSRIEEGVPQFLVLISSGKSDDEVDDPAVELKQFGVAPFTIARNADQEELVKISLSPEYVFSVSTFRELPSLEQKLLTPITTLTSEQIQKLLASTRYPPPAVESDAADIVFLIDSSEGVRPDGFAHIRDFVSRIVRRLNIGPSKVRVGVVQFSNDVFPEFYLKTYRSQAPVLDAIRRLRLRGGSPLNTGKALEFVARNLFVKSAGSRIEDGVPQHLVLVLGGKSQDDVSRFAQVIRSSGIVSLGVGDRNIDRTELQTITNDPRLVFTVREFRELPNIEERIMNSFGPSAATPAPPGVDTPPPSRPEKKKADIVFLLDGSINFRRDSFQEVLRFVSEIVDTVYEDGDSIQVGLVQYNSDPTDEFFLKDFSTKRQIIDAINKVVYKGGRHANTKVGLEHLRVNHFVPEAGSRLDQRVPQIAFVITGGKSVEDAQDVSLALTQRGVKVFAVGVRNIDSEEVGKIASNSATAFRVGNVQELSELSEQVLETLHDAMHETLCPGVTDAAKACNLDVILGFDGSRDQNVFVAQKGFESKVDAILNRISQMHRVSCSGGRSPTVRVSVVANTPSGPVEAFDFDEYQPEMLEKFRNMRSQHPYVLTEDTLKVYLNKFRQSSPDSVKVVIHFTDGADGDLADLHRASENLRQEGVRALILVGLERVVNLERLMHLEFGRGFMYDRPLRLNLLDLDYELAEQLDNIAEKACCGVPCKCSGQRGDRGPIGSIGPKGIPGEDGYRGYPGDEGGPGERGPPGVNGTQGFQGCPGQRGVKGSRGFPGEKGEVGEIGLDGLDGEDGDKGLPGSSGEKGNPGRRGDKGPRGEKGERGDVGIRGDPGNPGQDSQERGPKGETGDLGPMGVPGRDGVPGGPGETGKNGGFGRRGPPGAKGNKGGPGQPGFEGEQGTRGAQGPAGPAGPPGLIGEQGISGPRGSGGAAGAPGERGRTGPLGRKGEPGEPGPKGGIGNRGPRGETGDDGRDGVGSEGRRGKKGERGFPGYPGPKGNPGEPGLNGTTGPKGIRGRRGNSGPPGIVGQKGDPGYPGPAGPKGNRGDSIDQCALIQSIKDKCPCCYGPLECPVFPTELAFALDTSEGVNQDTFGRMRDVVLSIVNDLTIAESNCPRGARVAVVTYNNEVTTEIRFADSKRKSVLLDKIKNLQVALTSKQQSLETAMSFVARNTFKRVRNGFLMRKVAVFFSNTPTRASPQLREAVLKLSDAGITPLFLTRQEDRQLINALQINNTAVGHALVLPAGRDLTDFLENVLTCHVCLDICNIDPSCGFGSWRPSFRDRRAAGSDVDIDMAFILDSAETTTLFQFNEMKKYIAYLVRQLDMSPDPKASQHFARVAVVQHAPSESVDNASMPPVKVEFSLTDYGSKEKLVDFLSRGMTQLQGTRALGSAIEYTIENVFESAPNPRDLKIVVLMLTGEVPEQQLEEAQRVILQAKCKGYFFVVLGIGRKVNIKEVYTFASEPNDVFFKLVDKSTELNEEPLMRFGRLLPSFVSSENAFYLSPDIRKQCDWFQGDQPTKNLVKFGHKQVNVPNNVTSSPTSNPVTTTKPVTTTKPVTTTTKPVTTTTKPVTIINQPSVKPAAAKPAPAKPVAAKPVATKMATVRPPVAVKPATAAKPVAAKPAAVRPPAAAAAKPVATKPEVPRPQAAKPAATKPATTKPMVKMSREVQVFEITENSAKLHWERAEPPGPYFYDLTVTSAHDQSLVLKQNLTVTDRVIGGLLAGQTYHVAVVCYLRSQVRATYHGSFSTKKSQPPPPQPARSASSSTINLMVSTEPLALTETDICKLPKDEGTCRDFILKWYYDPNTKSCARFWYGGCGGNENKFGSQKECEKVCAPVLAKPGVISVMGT
inactive: [1] -0.008 | [2] -0.04 | [4] -0.079 | [5] 0.13

CORO7 (UniProt P57737)
inactive: [3] 0.18 | [4] 0.165 | [5] 0.164

CRLS1 (UniProt Q9UJA2)
inactive: [1] -0.349 | [2] 0.044 | [5] 0.065

CLASP1 isoform 4 (UniProt Q7Z460)
inactive: [3] 0.056

DONSON (UniProt Q9NYP3)
Sequence of UniProt Q9NYP3 (Q9NYP3 whole entry, looked up): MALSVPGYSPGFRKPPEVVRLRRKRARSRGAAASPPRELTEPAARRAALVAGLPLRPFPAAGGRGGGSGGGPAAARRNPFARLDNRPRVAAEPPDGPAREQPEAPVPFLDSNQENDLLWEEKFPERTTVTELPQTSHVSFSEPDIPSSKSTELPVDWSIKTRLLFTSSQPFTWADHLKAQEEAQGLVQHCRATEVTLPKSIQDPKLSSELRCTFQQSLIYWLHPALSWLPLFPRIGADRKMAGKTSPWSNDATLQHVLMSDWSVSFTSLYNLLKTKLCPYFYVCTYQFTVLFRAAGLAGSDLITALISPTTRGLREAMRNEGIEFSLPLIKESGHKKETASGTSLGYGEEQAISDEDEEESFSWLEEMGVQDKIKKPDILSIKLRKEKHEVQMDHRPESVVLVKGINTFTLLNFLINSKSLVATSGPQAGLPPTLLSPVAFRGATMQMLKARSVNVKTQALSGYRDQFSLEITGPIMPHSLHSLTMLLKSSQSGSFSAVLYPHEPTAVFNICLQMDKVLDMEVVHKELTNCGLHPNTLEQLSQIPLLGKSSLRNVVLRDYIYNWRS
inactive: [1] -0.043 | [2] 0.068 | [4] 0.013 | [5] -0.243

DHX32 (UniProt Q7L7V1)
inactive: [3] -0.086 | [5] -0.009

CSRP2 (UniProt Q16527)
Sequence of UniProt Q16527 (Q16527 whole entry, looked up): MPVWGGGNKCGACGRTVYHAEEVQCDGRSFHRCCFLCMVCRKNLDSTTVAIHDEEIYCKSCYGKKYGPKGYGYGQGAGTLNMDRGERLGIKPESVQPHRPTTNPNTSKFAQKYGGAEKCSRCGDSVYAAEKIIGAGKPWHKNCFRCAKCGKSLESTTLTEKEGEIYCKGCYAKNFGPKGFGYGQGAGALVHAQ
inactive: [1] -0.031 | [2] -0.018 | [5] 0.003

CSNK1A1 isoform 3 (UniProt P48729)
inactive: [4] 0.021

DNM2 isoform 4 (UniProt P50570)
inactive: [4] 0.025 | [5] -0.043
